ChEMBL document CHEMBL4513156, “CO-ADD screening of NCPRI (Romania) compounds”
Results with a measured potency or affinity are listed apart.

Key:
Klebsiella pneumoniae = settings: Concentration 32 ug.mL-1; ASSAY_TEST Inhibition of Bacterial Growth; detection method Absorption (OD600); MEDIA CAMHB; plate type 384well; NBS; CORNING #3640; time 18 hr
Candida albicans = settings: 32 ug/mL
Cryptococcus neoformans = settings: Concentration 32 ug.mL-1; ASSAY_TEST Inhibition of Fungal Growth; detection method Resazurin; Absorption (OD600-OD570); plate type 384well; NBS; CORNING #3640

O=C(N/N=C/C[C@@H]1[C@@H](/C=N/NC(=O)c2ccncc2)[C@H](O)C[C@@H]1O)c1ccncc1
Inhibition (Klebsiella pneumoniae): 9.84%
Inhibition (Candida albicans): 0.98%
Inhibition (Cryptococcus neoformans): -79.15%

O=C(NN=CC[C@@H]1[C@@H](/C=C/[C@@H](O)CCc2ccccc2)[C@H](O)C[C@@H]1O)c1ccncc1
Inhibition (Klebsiella pneumoniae): 16.12%
Inhibition (Candida albicans): -1.24%
Inhibition (Cryptococcus neoformans): -90.23%

O=C1C[C@@H]2[C@@H](C=NNC(=O)c3ccncc3)[C@@H](C[C@H]2Cl)O1
Inhibition (Klebsiella pneumoniae): 20.62%
Inhibition (Candida albicans): 2.47%
Inhibition (Cryptococcus neoformans): -98.94%

O=C(N/N=C1/C2C[C@H]3C(C2CO)[C@H]13)c1ccncc1 (some centres not stated)
Inhibition (Klebsiella pneumoniae): 15.76%
Inhibition (Candida albicans): 0.37%
Inhibition (Cryptococcus neoformans): -50.92%

O=C(N/N=C1/C[C@@H]2[C@H](COC(c3ccccc3)(c3ccccc3)c3ccccc3)C[C@H](COC(c3ccccc3)(c3ccccc3)c3ccccc3)[C@@H]2C1)c1ccncc1
Inhibition (Klebsiella pneumoniae): -5.52%
Inhibition (Candida albicans): 2.84%
Inhibition (Cryptococcus neoformans): -17.15%

O=C(N/N=C1/C[C@@H]2[C@@H](C(=O)O)[C@H]1C[C@H]2Cl)c1ccncc1
Inhibition (Klebsiella pneumoniae): 18.24%
Inhibition (Candida albicans): 7.78%
Inhibition (Cryptococcus neoformans): -56.2%

O=C(NNC(=O)c1cccc([N+](=O)[O-])c1C(=O)O)c1ccncc1
Inhibition (Klebsiella pneumoniae): 15.09%
Inhibition (Candida albicans): 1.9%
Inhibition (Cryptococcus neoformans): -5.54%

O=C(NNC(c1ccccc1)(c1ccccc1)c1ccccc1)c1ccncc1
Inhibition (Klebsiella pneumoniae): 4.48%
Inhibition (Candida albicans): 3.62%
Inhibition (Cryptococcus neoformans): -75.72%

O=C(N/N=C1\CC[C@@H]2[C@H]1[C@H](OC(=O)c1ccccc1)C[C@@H]2OC(=O)c1ccccc1)c1ccncc1
Inhibition (Klebsiella pneumoniae): 13.57%
Inhibition (Candida albicans): 12.8%
Inhibition (Cryptococcus neoformans): -65.69%
